Measurements reported in PubChem BioAssay (NCI).
This is part of a sample that, as a whole, favours compounds with a hit. Of some 83,000 tested, about 20% had one in any assay.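 Activity criterion: percent growth below 10, measured after cells in 96-well plates were exposed to a single compound concentration for 48 hours.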 Unmarked numbers belong to inactive results. Activity calls are given as the source filed them.

How the values were obtained:
Assay in all cases: NCI-60 one-dose screen, 48 h (100 = growth as untreated, 0 = no growth, -100 = all killed)
Conditions in all cases: 10 µM unless noted
HCT-15 colon = tested on: HCT-15 colon
HT29 colon = tested on: HT29 colon
SNB-75 CNS = tested on: SNB-75 CNS
SNB-19 CNS = tested on: SNB-19 CNS
U251 CNS = tested on: U251 CNS
SK-MEL-5 melanoma = tested on: SK-MEL-5 melanoma
UACC-62 melanoma = tested on: UACC-62 melanoma
LOX IMVI melanoma = tested on: LOX IMVI melanoma
SK-MEL-28 melanoma = tested on: SK-MEL-28 melanoma
SK-MEL-2 melanoma = tested on: SK-MEL-2 melanoma
EKVX NSCLC = tested on: EKVX NSCLC
SN12C renal = tested on: SN12C renal
UO-31 renal = tested on: UO-31 renal
TK-10 renal = tested on: TK-10 renal
ACHN renal = tested on: ACHN renal
CAKI-1 renal = tested on: CAKI-1 renal
A498 renal = tested on: A498 renal
CCRF-CEM leukemia = tested on: CCRF-CEM leukemia
MOLT-4 leukemia = tested on: MOLT-4 leukemia

| SMILES | growth (HCT-15 colon) | growth (HT29 colon) | growth (SNB-75 CNS) | growth (SNB-19 CNS) | growth (U251 CNS) | growth (SK-MEL-5 melanoma) | growth (UACC-62 melanoma) | growth (LOX IMVI melanoma) | growth (SK-MEL-28 melanoma) | growth (SK-MEL-2 melanoma) | growth (EKVX NSCLC) | growth (SN12C renal) | growth (UO-31 renal) | growth (TK-10 renal) | growth (ACHN renal) | growth (CAKI-1 renal) | growth (A498 renal) | growth (CCRF-CEM leukemia) | growth (MOLT-4 leukemia) |
| --- | --- | --- | --- | --- | --- | --- | --- | --- | --- | --- | --- | --- | --- | --- | --- | --- | --- | --- | --- |
| COc1ccc2c(c1)c(-c1nonc1-c1cn(C)c3ccccc13)cn2C | 25.7% | 8.38% (active) | -6.82% (active) | 34.9% | 32.8% | 13.3% | 38% | 47.2% | 63.1% | 41.4% | 51.7% | 47.8% | 35.1% | 59.2% | 48.6% | 30.1% | 3.63% (active) | 25.7% | 30.2% |
| C#CCOc1ccc2ncnc(N3CCN(C(=O)CCl)CC3)c2c1 | 58.8% [8.25 µM] | 71.7% [8.25 µM] | 101% [8.25 µM] | 95.9% [8.25 µM] | 91.2% [8.25 µM] | 57.7% [8.25 µM] | 68.2% [8.25 µM] | 47.4% [8.25 µM] | 98.4% [8.25 µM] | 87.6% [8.25 µM] | 96.7% [8.25 µM] | 40.7% [8.25 µM] | 75.5% [8.25 µM] | 99.1% [8.25 µM] | -54.7% [8.25 µM] (active) | 109% [8.25 µM] | 110% [8.25 µM] | 10.7% [8.25 µM] | 67.1% [8.25 µM] |
| Cn1cc(C(=O)c2nc(-c3c[nH]c4ccccc34)no2)c2ccccc21 | 25.6% | 35.8% | 55.6% | 91.8% | 92.4% | 16.8% | 60.3% | 83.9% | 94% | 65.3% | 50.5% | 91.3% | 61.6% | 68.2% | 86.4% | 56.9% | 95.9% | 86.7% | 72.5% |
| O=C1/C(=C/c2ccccc2)SC(=S)N1CCc1ccc(O)cc1 | 100% | 102% | 81.1% | 90.4% | 97.3% | 97% | 77% | 89.2% | 103% | 101% | 91.9% | 91.3% | 65% | 99.9% | 93.9% | 73.3% | 92.1% | 74.2% | 88.6% |
| O=C(COc1cccc(/C=C2\COc3ccc(Cl)cc3C2=O)c1)c1ccc(Cl)cc1 | 82% | 97.7% | 67.8% | 90.5% | 87.5% | 94.3% | 80.9% | 76.1% | 119% | 54.2% | 101% | 97.3% | 69.3% | 98.4% | 91% | 84.2% | 111% | 2.99% (active) | 41.2% |
| COc1ccc(C(=O)COc2ccc(/C=C3\COc4ccc(OC)cc4C3=O)cc2)cc1 | 77.5% | 93% | 91.7% | 101% | 84.3% | 74.2% | 85.1% | 80.7% | 94.5% | 68.1% | 103% | 100% | 85.8% | 105% | 99.8% | 99.1% | 100% | 7.46% (active) | 55.5% |
| C#Cc1cccc(NC(=O)c2ccccc2NC(=O)C=C)c1 | 104% [8.25 µM] | 109% [8.25 µM] | 75% [8.25 µM] | 94.1% [8.25 µM] | 100% [8.25 µM] | 99.5% [8.25 µM] | 104% [8.25 µM] | 97.4% [8.25 µM] | 109% [8.25 µM] | 104% [8.25 µM] | 109% [8.25 µM] | 94% [8.25 µM] | 85.6% [8.25 µM] | 81.1% [8.25 µM] | 105% [8.25 µM] | 97.3% [8.25 µM] | 96.8% [8.25 µM] | – | 102% [8.25 µM] |
| Cc1cc(C)nc(SC2=C(Nc3ccc(C)c(Cl)c3)C(=O)N(Cc3ccccc3)C2=O)n1 | 63% [30 µM] | 46% [30 µM] | 58.9% [30 µM] | 78.2% [30 µM] | 68.8% [30 µM] | 62.2% [30 µM] | 49.7% [30 µM] | 75.9% [30 µM] | 94.2% [30 µM] | 85.3% [30 µM] | 52.7% [30 µM] | 66.9% [30 µM] | 16.7% [30 µM] | 84.8% [30 µM] | 81% [30 µM] | 54.3% [30 µM] | 69.5% [30 µM] | 35.3% [30 µM] | 7.47% [30 µM] (active) |
| CCOC(=O)c1c(CN2CCN(C)CC2)nc2ccc(Cl)cc2c1-c1ccccc1 | 62.9% | 18% | 58.6% | 86.8% | 64.4% | 18.3% | 86.3% | 54.4% | -22.6% (active) | 80% | 66.4% | 92.8% | 47.3% | 82.6% | 91.7% | 52.8% | 90.7% | 37.7% | 32.5% |
| COCCNc1ccc2c3c(cccc13)C(=O)N(CCN(C)C)C2=O | 20% | 10.4% | 47.7% | 22.4% | 28.1% | -33.5% (active) | 3.48% (active) | 2.86% (active) | 37.5% | -12.6% (active) | 22.5% | 24.7% | 10.6% | 20.5% | 11.9% | -21.4% (active) | 26.5% | 8.36% (active) | -6.43% (active) |
| FC(F)(F)c1ccc(-c2cn3nc(-c4c[nH]c5ccc(Br)cc45)sc3n2)cc1 | 70.6% | 97.4% | 86.1% | 100% | 92.2% | 96.3% | 84.8% | 88.2% | 111% | 97.8% | 68.9% | 93.9% | 68.8% | 112% | 88.6% | 61.4% | 113% | 95% | 87.6% |
| COc1cccc(/C=C2\SC(=Nc3ccc(NC(C)=O)cc3)NC2=O)c1OC | 96.5% | 116% | 67.5% | 97.7% | 93.1% | 96.2% | 98% | 95.7% | 101% | 110% | 103% | 94.6% | 60.8% | 97.7% | 82.5% | 67.9% | 58.7% | 97.1% | 99.2% |
| Cn1cc(-c2nonc2-c2c[nH]c3ccccc23)c2cccnc21 | 23.5% | 12.4% | 21.2% | 46.4% | 26% | 26.3% | 41.5% | 43% | 61.5% | 8.48% (active) | 49.7% | 39.6% | 55.7% | 75.3% | 60.9% | 39.3% | 17.1% | 20.2% | 16.5% |
| NS(=O)(=O)c1ccc(CN=C2NC(=O)S/C2=C\c2ccc(Br)cc2)cc1 | 103% | 105% | 89.1% | 97.7% | 97.9% | 99.2% | 93.3% | 100% | 100% | 102% | 103% | 97.1% | 88.8% | 108% | 102% | 100% | 102% | 95% | 99.3% |
| COc1ccc(C2CC(c3ccc(Cl)cc3)=NN2/C=C2\SC(=S)N(NC(=O)Cc3ccccc3Nc3c(Cl)cccc3Cl)C2=O)cc1 (configuration not stated) | 68.7% | 57.7% | 58.4% | 18.2% | 54.1% | 81.9% | 63.2% | 26.9% | 92.1% | 80.5% | 62.2% | 48.5% | -30.2% (active) | 52.9% | -34.3% (active) | 62.8% | 72% | – | 13.5% |
| CCOC(=O)n1cc(-c2nonc2-c2cn(C)c3ncccc23)c2ccccc21 | 60.2% | 79.5% | 61.6% | 89.3% | 83.2% | 77.3% | 64.6% | 84.3% | 104% | 90.1% | 61.2% | 87.1% | 58.4% | 98.3% | 80.1% | 58.1% | 99% | 86.6% | 69.8% |
